# PubChem BioAssay (NCATS)
# “And” between values parts separate entries of the source, which are not always exact repeats. Equal values may be shown once. Records with an inconclusive call do not appear. Where a call stands in place of a potency, no number is given. Where a structure was tested more than once in an assay, its records may differ in their call. The source made the active and inactive calls. The call rests on the fitted dose curve; in most records, active means well fitted curve in the direction sought with a large enough effect; inconclusive means small, poorly fitted or top-dose-only effect, or another doubt; inactive means no such curve, though single readings can be large; an effect the other way counts as inactive or inconclusive.
# Experiments:
# [1] = qHTS Assay for Identification of Small Molecule Agonists for Thrombopoietin (TPO) Signaling Pathway (AID 917); details: TPO signaling pathway reporter cells, agonist qHTS; series mostly up to 38.5 µM
# Outline: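 Murine Ba/F3 cells expressing human TPO receptor and GPIIb-promoter luciferase, IL-3-starved overnight, given compound plus TPO at 26 pM (EC50). After 24 h at 37 C, 5% CO2, luminescence read.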
# [2] = target: Pyruvate kinase (Leishmania mexicana) (UniProt Q27686); test: qHTS Validation Assay for Inhibitors of Leishmania Mexicana Pyruvate Kinase (AID 945); further: potency means the concentration at half of the fitted maximal effect; details: purified L. mexicana pyruvate kinase, enzyme activity, E451W mutant enzyme; series mostly up to 57.5 µM
# Outline: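 An endpoint luciferase assay: 0.2 nM LmPYK E451W turns over 0.5 mM PEP with 0.1 mM ADP for 1 h at room temperature, pH 7.2, before PKLight addition. Values are normalized to DMSO-only wells.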
# [3] = target: Muscarinic acetylcholine receptor M1 (Rattus norvegicus) (UniProt P08482); test: qHTS Assay for Antagonists of Acetylcholine Muscarinic M1 Receptor: Measurement of IP-One Response (AID 944); details: CHO-M1 cells, IP-One HTRF, antagonist mode; series mostly up to 46.1 µM; further: nearly all actives have a fitted effect of over 75% in size; further: potency means the concentration at half of the fitted maximal effect
# Outline: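 CHO cells stably expressing rat M1, pretreated 10 min with compound, then stimulated 30 min with carbachol at EC80 (200 nM) in LiCl-containing buffer pH 7.4; IP1 accumulation read by HTRF competition (665/620 nm).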
# [4] = qHTS Assay for Identification of Small Molecule Antagonists for Thrombopoietin (TPO) Signaling Pathway (AID 918); details: TPO-dependent cell signaling reporter, antagonist mode; further: potency means the concentration at half of the fitted maximal effect; nearly all actives have a fitted effect of over 60% in size
# Outline: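 Murine Ba/F3 cells expressing human TPO receptor and a Glycoprotein IIb promoter-luciferase reporter, IL-3-starved overnight, treated with compound plus TPO at EC50 (26 pM final). After 24 h at 37 C, luminescence read to detect inhibitors.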
# [5] = Cell Viability - LYMP2-001 (AID 921); details: LYMP2-001 lymphoblastoid cell viability; series mostly up to 92.2 µM; further: nearly all actives have a fitted effect of over 70% in size; further: potency means the concentration at half of the fitted maximal effect
# Outline: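 Human lymphoblastoid LYMP2-001 cells, 2500 per well, in complete medium, treated 24 h at 37 C. Viability from cellular ATP by CellTiter-Glo luminescence; AC50 from Hill-equation fits of qHTS concentration-response.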
# [6] = MultiTox-Fluor Cytotoxicity Assay - LYMP1-001 - Dead Cells (AID 946); details: LYMP1-001 lymphoblastoid cells, dead-cell protease fluorescence; series mostly up to 92.2 µM;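 further: cells exposed to compound for 16 h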; further: potency means the concentration at half of the fitted maximal effect
# Outline: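 AC50 from Hill fit of concentration-response; data normalized to DMSO (basal) and 15 uM tetraoctylammonium bromide (100%). LYMP1-001 lymphoblastoid cells, 2500/well, 16 hr compound at 37 C; dead-cell protease fluorescence, Ex/Em 485/520.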
# Pyruvate kinase (Leishmania mexicana), sequence (Q27686 2-499 E452W): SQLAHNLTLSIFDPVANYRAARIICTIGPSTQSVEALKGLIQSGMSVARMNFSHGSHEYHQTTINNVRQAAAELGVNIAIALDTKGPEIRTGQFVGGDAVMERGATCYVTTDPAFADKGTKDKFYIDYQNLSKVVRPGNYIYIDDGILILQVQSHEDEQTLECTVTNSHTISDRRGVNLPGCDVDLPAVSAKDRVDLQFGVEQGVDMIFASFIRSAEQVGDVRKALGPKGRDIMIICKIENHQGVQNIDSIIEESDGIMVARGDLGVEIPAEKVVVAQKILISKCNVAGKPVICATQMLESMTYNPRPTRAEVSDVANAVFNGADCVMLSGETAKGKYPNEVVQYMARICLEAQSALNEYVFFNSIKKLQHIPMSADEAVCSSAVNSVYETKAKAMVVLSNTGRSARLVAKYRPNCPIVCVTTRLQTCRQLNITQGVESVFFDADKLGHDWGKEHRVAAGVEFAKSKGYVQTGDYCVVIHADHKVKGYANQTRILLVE
# Muscarinic acetylcholine receptor M1 (Rattus norvegicus), sequence (P08482 whole entry, looked up): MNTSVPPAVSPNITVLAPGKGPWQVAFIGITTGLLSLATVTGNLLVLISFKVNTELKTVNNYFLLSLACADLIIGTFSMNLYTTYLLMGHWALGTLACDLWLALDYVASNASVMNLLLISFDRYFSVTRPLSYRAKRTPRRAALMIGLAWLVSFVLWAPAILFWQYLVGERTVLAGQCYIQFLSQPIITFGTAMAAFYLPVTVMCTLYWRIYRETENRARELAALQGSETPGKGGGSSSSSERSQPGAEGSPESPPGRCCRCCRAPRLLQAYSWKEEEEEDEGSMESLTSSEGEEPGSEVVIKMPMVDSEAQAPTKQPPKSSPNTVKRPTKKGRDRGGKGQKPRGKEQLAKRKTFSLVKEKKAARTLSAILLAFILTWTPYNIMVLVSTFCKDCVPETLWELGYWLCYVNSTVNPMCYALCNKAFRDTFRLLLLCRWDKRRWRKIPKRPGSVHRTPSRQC
smiles,measurement,setting,value
CCN(CCCl)Cc1ccccc1Br,Potency,[1],inactive
same,Potency,[2],inactive
Cc1sc2ccccc2c1CC1=NCCN1,Potency,[1],inactive
same,Potency,[3],inactive
same,Potency,[2],inactive
NC(=O)COc1c(F)cc(SCCNS(=O)(=O)c2ccccc2)cc1F,Potency,[1],inactive
same,Potency,[2],inactive
COc1ccc2[nH]c3c(c2c1)CCNC3,Potency,[1],inactive
same,Potency,[3],inactive
same,Potency,[2],inactive
C[C@H](N)CN1CCc2ccc(Br)cc21,Potency,[1],inactive
same,Potency,[2],inactive
Clc1ccc(N2C[C@H]3CC[C@@H](C2)N3)nn1,Potency,[1],inactive
same,Potency,[2],inactive
C[N+](C)(C)CC#CCN1CCCC1=O,Potency,[1],inactive
same,Potency,[3],inactive
same,Potency,[2],inactive
N[C@@H](Cn1oc(=O)[nH]c1=O)C(=O)O,Potency,[1],inactive
same,Potency,[3],inactive
same,Potency,[2],inactive
CC(C)NP(=O)(NC(C)C)OP(=O)(NC(C)C)NC(C)C,Potency,[1],inactive
same,Potency,[3],inactive
same,Potency,[2],inactive
CNC(=O)OCC[N+](C)(C)C,Potency,[1],inactive
same,Potency,[3],inactive
same,Potency,[2],inactive
CN1CCc2cccc(Cl)c2CC1,Potency,[1],inactive
same,Potency,[2],inactive
CCCN(CCC)CCc1ccc(O)c(O)c1,Potency,[1],inactive
same,Potency,[3],inactive
same,Potency,[2],inactive
c1ccc2c(N3CCNCC3)cccc2c1,Potency,[1],inactive
same,Potency,[2],inactive
C[N+]1(C)CCN(c2ccccc2)CC1,Potency,[1],inactive
same,Potency,[2],inactive
NC(=O)c1cc(N2CC2)c([N+](=O)[O-])cc1[N+](=O)[O-],Potency,[1],inactive
same,Potency,[3],inactive
same,Potency,[2],inactive
CC(C)(C)c1cc(C=C(C#N)C#N)cc(C(C)(C)C)c1O,Potency,[4],1.58 µM (active)
same,Potency,[3],1.41 µM (active)
same,Potency,[2],inactive
CP(=O)(O)C1=CCNCC1,Potency,[1],inactive
same,Potency,[3],inactive
same,Potency,[2],inactive
OCc1cnc[nH]1,Potency,[1],inactive
same,Potency,[3],inactive
same,Potency,[2],inactive
COc1ccc2c(c1)/C(=C/c1cnc[nH]1)C(=O)N2,Potency,[4],10 µM (active)
same,Potency,[2],inactive
CCCN(CCC)CCc1c[nH]c2ccc(C(N)=O)cc12,Potency,[1],inactive
same,Potency,[2],inactive
CCCN(CCC)[C@@H]1CCc2cccc(O)c2C1,Potency,[1],inactive
same,Potency,[3],7.08 µM (active) and inactive
same,Potency,[2],inactive
C[C@@H]1[C@@H]2Cc3ccc(O)cc3[C@@]1(C)CCN2CC1CC1,Potency,[1],inactive
same,Potency,[3],15.8 µM (active)
same,Potency,[2],inactive
NC(N)=NOCC[C@H](N)C(=O)O,Potency,[1],inactive
same,Potency,[3],inactive
same,Potency,[2],inactive
CCCN(CCC)[C@H]1CCc2c(F)ccc(O)c2C1,Potency,[1],inactive
same,Potency,[3],8.91 µM (active)
same,Potency,[2],inactive
C[N+](C)(C)CC#CCOC(=O)Nc1cccc(Cl)c1,Potency,[1],inactive
same,Potency,[3],inactive
same,Potency,[2],inactive
NNC(N)=O,Potency,[5],inactive
same,Potency,[2],inactive
same,Potency,[6],inactive
CCCCCl,Potency,[5],inactive
same,Potency,[6],inactive
[O]=[Cd],Potency,[5],inactive
same,Potency,[6],inactive
CC(C)Nc1ccc(Nc2ccccc2)cc1,Potency,[5],12.6 µM (active)
O=C/C=C/c1ccccc1,Potency,[5],inactive
same,Potency,[6],inactive
Clc1ccccc1Cl,Potency,[5],inactive
same,Potency,[6],inactive
ClC(Cl)(Cl)Cl,Potency,[5],inactive
same,Potency,[6],inactive
C[N+]1(C)[C@@H]2CC[C@H]1CC(OC(=O)c1c[nH]c3ccccc13)C2 (stereo partly drawn),Potency,[4],10 µM (active)
same,Potency,[2],inactive
C[C@H]1CC[C@@H]2[C@@H](C)[C@H]3[C@H](C[C@H]4[C@@H]5CC=C6CC(O[C@@H]7O[C@H](CO)[C@H](O)[C@H](O[C@@H]8O[C@H](CO)[C@@H](O)[C@H](O)[C@H]8O)[C@H]7O[C@H]7O[C@@H](C)[C@H](O)[C@@H](O)[C@H]7O)CC[C@]6(C)[C@H]5CC[C@]34C)N2C1 (stereo partly drawn),Potency,[5],inactive
C[C@@H]1O[C@H](C[N+](C)(C)C)CS1,Potency,[3],inactive
same,Potency,[2],inactive
ClCC1CO1 (stereo not drawn),Potency,[6],inactive
C=CCN=C=S,Potency,[5],inactive
same,Potency,[6],inactive
COC1=CC(=O)O[C@@H](/C=C/c2ccccc2)C1,Potency,[5],inactive
same,Potency,[6],inactive
C[C@H]1CCC[C@H](O)CCCCCc2cc(O)cc(O)c2C(=O)O1,Potency,[5],inactive
same,Potency,[6],inactive
O=CC=O,Potency,[5],inactive
same,Potency,[6],inactive
CCOC(=O)c1ccccc1C(=O)OCC,Potency,[5],inactive
same,Potency,[6],inactive
N#CC(C#N)=Cc1cc(O)c(O)c(O)c1,Potency,[2],inactive
CN1CCC(c2c[nH]c3ccc(O)cc23)CC1,Potency,[2],inactive
O=[N+]([O-])c1ccccc1,Potency,[5],inactive
same,Potency,[6],inactive
CC(C)CCON=O,Potency,[5],inactive
same,Potency,[6],inactive
O=[N+]([O-])c1ccc(F)c([N+](=O)[O-])c1,Potency,[6],inactive
C[C@]12CCC(=O)C[C@@H]1CC[C@@H]1[C@@H]2CC[C@]2(C)[C@@H](O)CC[C@@H]12,Potency,[5],inactive
O=Cc1ccco1,Potency,[5],inactive
same,Potency,[6],inactive
O=C(O)c1cc[c]([Hg][Cl])cc1,Potency,[3],inactive
same,Potency,[2],3.98 µM (active)
NC(=O)CI,Potency,[4],3.16 µM (active)
same,Potency,[2],inactive
O=C1C2CC=CCC2C(=O)N1SC(Cl)(Cl)Cl (stereo not drawn),Potency,[5],2 µM (active) and 5.01 µM (active)
same,Potency,[6],10 µM (active)
O=C(O)C(Cl)(Cl)Cl,Potency,[5],inactive
same,Potency,[6],inactive
ClC=C(Cl)Cl,Potency,[5],inactive
same,Potency,[6],inactive
[O]=[Cr](=[O])([OH])[O][Cr](=[O])(=[O])[OH],Potency,[5],12.6 µM (active) and 6.31 µM (active)
same,Potency,[6],inactive
S=C=S,Potency,[5],inactive
same,Potency,[6],inactive
CN(N=O)c1cc(O)ccc1O,Potency,[3],inactive
same,Potency,[2],inactive
Oc1cc(Cl)c(Cl)cc1Cl,Potency,[5],inactive
same,Potency,[6],inactive
CCCN1CCc2cc(O)cc3c2[C@H]1Cc1ccc(O)c(O)c1-3,Potency,[4],10 µM (active)
same,Potency,[2],inactive
CCCCCCCCOC(=O)c1ccccc1C(=O)OCCCCCCCC,Potency,[5],inactive
same,Potency,[6],inactive
